Several values for one entry are separate records, joined by “and”; a condition that tells them apart may be missing. Equal entries are not always repeated. Records with an inconclusive call do not appear. Where a call stands in place of a potency, no number is given. Activity calls are given as the source filed them. Calls follow the shape of the dose curve; as a rule, active = well fitted cell-killing curve with a large enough effect in the repeat runs; inconclusive = weak or mixed curves, or effect the other way; inactive = flat fitted curve, though single readings scatter.
test: Nuclear factor erythroid 2-related factor 2/antioxidant responsive element (Nrf2/ARE) small molecule agonists: qHTS cell viability counter screen in human keratinocytes (AID 1919968); conditions: KeratinoSens HaCaT ARE cells viability, CellTiter-Fluor, 24 h; series mostly up to 92.4 µM; also: nearly all actives have a fitted effect of over 55% in size
Description: U.S. Tox21 Program National Center for Advancing Translational Sciences [NCATS] Division of Preclinical Innovation [DPI] U.S. Environmental Protection Agency [EPA] National Institutes of Environmental Health Sciences [NIEHS] National Toxicology Program [NTP] U.S. Food and Drug Administration [FDA] Tox21 Assay Overview: Oxidative stress has been implicated in the pathogenesis of a variety of diseases ranging from cancer to neurodegeneration. The antioxidant response element (ARE) signaling pathway plays an important role in the amelioration of oxidative stress. The KeratinoSens (Givaudan, Switzerland) is an in vitro test method which quantifies luciferase induction as a measure of activation of Keap1-Nrf2-antioxidationt/electrophile response element (ARE) dependant pathway in HaCaT human keratinocytes stably transfected with a selectable plasmid. The KeratinoSens assay is a cell-based assay with a reporter cell line to detect potential skin sensitizers by their ability to induce the Nrf2/ARE-response. The activation of the report gene under culture conditions can be detected by ONE-Glo Luciferase Assay System (Promega, Madison, WI). This cell line has been used to screen the Tox21 10K compound library to identify agonists that induce oxidative stress. The cytotoxicity of the Tox21 compound library against the KS-ARE cell line was tested in parallel by measuring the cell viability using CellTiter- Fluor assay system (Promega, Madison, WI) in the same wells.
Tox21 Assay Protocol Summary: HaCaT derived cell line KeratinoSens were dispensed at 1,500 cells/5uL/well in 1536-well white wall/solid bottom plates using a Multidrop Combi (ThermoFisher Scientific, Waltham, MA) dispenser. After the assay plates were incubated at 37 C/5% CO2 for 5 h, 23 nL of compounds dissolved in DMSO, positive controls or DMSO only was transferred to the assay plate by a pintool workstation (Kalypsys, San Diego, CA). The plates were incubated at 37 C/5% CO2 for 23 h, followed by addition of 1uL/well of CellTiter-Fluor reagent into the assay plates using a Flying Reagent Dispenser (Aurora Discovery, San Diego, CA) for cell viability readout that measures cytotoxicity. After 1 h incubation at 37 C/5% CO2 the fluorescence intensity was measured using a ViewLux (PerkinElmer, Shelton, CT) plate reader.
Potency is read from the fitted curve at half-maximal effect.

| Structure (SMILES) | Potency |
| --- | --- |
| NN=C(N)N | inactive |
| OCC(Br)CBr (stereo not given) | inactive |
| CC(C)(O)C(Cl)(Cl)Cl | inactive |
| Cc1ccc(N)cc1N | inactive |
| COP(=O)(CCC(=O)NCO)OC | inactive |
| COP(=O)(NC(C)=O)SC (stereo not given) | inactive |
| CCCCn1cc[n+](C)c1 | inactive |
| ClC(Cl)c1ccccc1 | inactive |
| CN(C)c1ccc(N=O)cc1 | 27.4 µM (active) and 54.5 µM (active) |
| CCC(=O)C(CC(C)N(C)C)(c1ccccc1)c1ccccc1 (stereo not given) | inactive |
| O=C(O)c1nn(Cc2ccc(Cl)cc2Cl)c2ccccc12 | inactive |
| O=S(=O)(O)C(F)(F)C(F)(F)C(F)(F)C(F)(F)C(F)(F)C(F)(F)F | inactive |
| Nc1ccc(-c2ccc(N)cc2)cc1 | inactive |
| CCC(C)c1ccc(O)cc1 (stereo not given) | inactive |
| CC(C)OC(=S)S | 30.6 µM (active) |
| c1ccc(C2CO2)cc1 (stereo not given) | inactive |
| CC(C)c1ccc(OP(=O)(Oc2ccc(C(C)C)cc2)Oc2ccc(C(C)C)cc2)cc1 | inactive |
| CC1COC2(c3ccccc3Cl)c3cc(Cl)ccc3NC(=O)CN12 (stereo not given) | inactive |
| O=C(O)CC[N+](=O)[O-] | inactive |
| N#CCCCCC#N | inactive |

| Structure (SMILES) | Potency |
| --- | --- |
| O=C(NC(=O)c1ccccc1Cl)Nc1ccc(OC(F)(F)F)cc1 | inactive |
| ClCCOCCCl | inactive |
| CCCCC(CC)C(=O)Cl (stereo not given) | inactive |
| Cc1[nH]c(=O)n(C(C)(C)C)c(=O)c1Cl | inactive |
| Clc1cccc(Cl)c1 | inactive |
| CN=C=O | inactive |
| CC1CN1 (stereo not given) | inactive |
| CC(C)CCCCCCOC(=O)c1ccccc1C(=O)OCCCCCCC(C)C | inactive |
| CC(Br)C(=O)O (stereo not given) | inactive |
| COC(=O)NS(=O)(=O)c1ccc(N)cc1 | inactive |
| NNC(=S)NN | 6.28 µM (active) and 30.6 µM (active) |
| CCCCCC[n+]1ccccc1 | inactive |
| O=c1[nH]c2ccccc2n1C1CCN(CCCC(c2ccc(F)cc2)c2ccc(F)cc2)CC1 | 27.3 µM (active) and 13.3 µM (active) |
| COP(=O)(OC)OC | inactive |
| CN(CCCC(=O)c1cccnc1)N=O | inactive |
| Nc1ccc(Cl)cc1N | inactive |
| C=CC(Cl)CCl (stereo not given) | inactive |
| CCCCCCCCCCCCCCCl | inactive |
| CCOP(=S)(OCC)Oc1ccc([N+](=O)[O-])cc1 | inactive |
| Cc1cc(-c2ccc(N)c(C)c2)ccc1N | inactive |

Source: PubChem BioAssay (Tox21)
